Results published in PubChem BioAssay (NCATS).
Records with an inconclusive call do not appear. A call without a number means that no potency is given here. Activity calls are given as the source filed them. The call rests on the fitted dose curve; in most records, active means well fitted curve in the direction sought with a large enough effect; inconclusive means small, poorly fitted or top-dose-only effect, or another doubt; inactive means no such curve, though single readings can be large; an effect the other way counts as inactive or inconclusive.

Columns and labels:
[1] = qHTS of pediatric cancer cell lines to identify multiple opportunities for drug repurposing: Primary screen for BT-12 cells (AID 1347101); further: nearly all actives have a fitted effect of over 25% in size
Summary of the method: (§1)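 Cells (500-1,000/well) rested 5 h, then received compounds for 48 h; metabolically active cells were measured by CellTiter-Glo luminescence. Final concentrations spanned up to 46 µM (MIPE, 11-point) or 0.59 nM-46 µM (NPC, 8-point) in primary screens, 11-point in follow-ups.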

[2] = qHTS of pediatric cancer cell lines to identify multiple opportunities for drug repurposing: Primary screen for RD cells (AID 1347104); further: nearly all actives have a fitted effect of over 55% in size
Summary of the method: (§2)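 Luminescence from CellTiter-Glo served as readout of metabolically active cells after 48 h compound exposure. Titrations: MIPE 11-point, from 0.78 nM; NPC 8-point, from 0.59 nM (final). Concentration-response curves came straight from the primary screen.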

[3] = qHTS of pediatric cancer cell lines to identify multiple opportunities for drug repurposing: Primary screen for MG 63 (6-TG R) cells (AID 1347105); further: nearly all actives have a fitted effect of over 50% in size
Summary of the method: as §2

[4] = qHTS of pediatric cancer cell lines to identify multiple opportunities for drug repurposing: Primary screen for control Hh wild type fibroblast cells (AID 1347106); further: nearly all actives have a fitted effect of over 55% in size
Summary of the method: (§3)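 Cells (500-1,000/well) in growth media were settled 5 h at 37 degrees C, then given compounds for 48 h. Viability was read as CellTiter-Glo luminescence. Primary runs used MIPE at 11 points (0.78 nM-46 µM) and NPC at 8 points (0.59 nM-46 µM); follow-ups used 11 points.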

[5] = qHTS of pediatric cancer cell lines to identify multiple opportunities for drug repurposing: Primary screen for Rh30 cells (AID 1347107); further: nearly all actives have a fitted effect of over 75% in size
Summary of the method: as §3

[6] = qHTS of pediatric cancer cell lines to identify multiple opportunities for drug repurposing: Primary screen for Rh41 cells (AID 1347108); further: nearly all actives have a fitted effect of over 70% in size
Summary of the method: as §2

[7] = qHTS of pediatric cancer cell lines to identify multiple opportunities for drug repurposing: Primary screen for Rh18 cells (AID 1347102); further: nearly all actives have a fitted effect of over 65% in size
Summary of the method: as §3

[8] = qHTS of pediatric cancer cell lines to identify multiple opportunities for drug repurposing: Primary screen for OHS-50 cells (AID 1347103); further: nearly all actives have a fitted effect of over 40% in size
Summary of the method: as §1

[9] = qHTS of pediatric cancer cell lines to identify multiple opportunities for drug repurposing: Confirmatory screen for NB1643 cells (AID 1347109); further: nearly all actives have a fitted effect of over 45% in size
Summary of the method: as §3

[10] = qHTS of pediatric cancer cell lines to identify multiple opportunities for drug repurposing: Confirmatory screen for A673 cells (AID 1347110);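 further: cells exposed to compound for 48 h before the viability read; nearly all actives have a fitted effect of over 65% in size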
Summary of the method: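 A673 cells at 500-1,000 cells/well were dosed 5 h after plating, in dilution series up to 46 uM final; primary runs used 8 or 11 points and confirmatory runs used 11 points. Viability was read by CellTiter-Glo luminescence after 48 h, against DMSO and 2.3 uM bortezomib controls.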
Potency means the concentration at half of the fitted maximal effect.

Structure (SMILES)	Potency [1]	Potency [2]	Potency [3]	Potency [4]	Potency [5]	Potency [6]	Potency [7]	Potency [8]	Potency [9]	Potency [10]
O=C(Oc1ccc([N+](=O)[O-])cc1)N1CCC(C(O)(c2ccc3c(c2)OCO3)c2ccc3c(c2)OCO3)CC1	inactive	inactive	inactive	inactive	inactive	inactive	–	–	–	–
C[C@@]12OC(=O)[C@]1([C@@H](O)[C@@H]1C=CCCC1)NC(=O)[C@H]2CCCl	–	0.0526 µM (active)	0.0296 µM (active)	93.5 nM (active)	5.9 µM (active)	0.059 µM (active)	52.6 nM (active)	68.5 nM (active)	1.04 µM (active)	585 nM (active)
CN[C@@H](C)[C@H](O)c1ccccc1	–	inactive	inactive	inactive	inactive	inactive	inactive	inactive	–	–
N=c1c2c(-c3ccccc3)c(-c3ccccc3)n(Cc3ccccc3)c2ncn1C1CCC(O)CC1 (stereo unspecified)	6.85 µM (active)	–	–	inactive	–	–	–	–	–	–
O=[N+]([O-])c1ncc[nH]1	–	inactive	inactive	inactive	inactive	inactive	inactive	inactive	–	–
Oc1ccc2c3c1O[C@H]1c4[nH]c5c(c4C[C@@]4(O)[C@@H](C2)N(CC2CC2)CC[C@]314)C[C@@]1(O)[C@H]2Cc3ccc(O)c4c3[C@@]1(CCN2CC1CC1)[C@H]5O4	inactive	inactive	inactive	inactive	inactive	inactive	–	–	–	–
CC(=O)OCC1=C(C(=O)O)N2C(=O)[C@@H](N)[C@@H]2SC1	1.37 µM (active)	–	inactive	inactive	inactive	inactive	–	1370 nM (active)	–	–
O=C(Nc1ccncc1)C(=O)c1cn(Cc2ccc(Cl)cc2)c2ccccc12	–	0.0469 µM (active)	–	inactive	inactive	0.0743 µM (active)	inactive	86.3 nM (active)	0.465 µM (active)	414 nM (active)
CO/C=C(/C(=O)OC)c1ccccc1Oc1cc(Oc2ccccc2C#N)ncn1	8.93 µM (active)	–	–	inactive	–	–	–	14200 nM (active)	–	–
Cc1c(C(=O)c2cccc3ccccc23)c2cccc3c2n1[C@H](CN1CCOCC1)CO3	–	29.6 µM (active)	23.5 µM (active)	–	–	20.9 µM (active)	20900 nM (active)	13700 nM (active)	–	–
O=C(Oc1ccc([N+](=O)[O-])cc1)N1CCN(Cc2cccc(Oc3ccccc3)c2)CC1	–	18.7 µM (active)	14.8 µM (active)	3320 nM (active)	inactive	inactive	inactive	inactive	–	–
CCCCCC[C@H]1C(=O)O[C@H](C)[C@H](NC(=O)c2cccc(NC=O)c2O)C(=O)O[C@@H](C)[C@@H]1OC(=O)CC(C)C	0.122 µM (active)	–	–	inactive	–	–	–	61.1 nM (active)	–	13100 nM (active)
CC[C@@H](C(N)=O)N1CCCC1=O	inactive	–	inactive	inactive	inactive	inactive	–	–	–	–
COC[C@H]1OC(=O)c2coc3c2[C@@]1(C)C1=C(C3=O)[C@@H]2CC[C@H](O)[C@@]2(C)C[C@@H]1OC(C)=O	–	14.8 µM (active)	1.87 µM (active)	inactive	–	11.8 µM (active)	4690 nM (active)	306 nM (active)	–	–
CCC1(CCC(C)C)C(=O)NC(=O)NC1=O	–	inactive	inactive	inactive	inactive	inactive	inactive	inactive	–	–
CC(C)N(CCNC(=O)CN1CCCC1=O)C(C)C	–	inactive	inactive	inactive	inactive	inactive	inactive	inactive	–	–
O=C(N[C@H]1CN2CCC1CC2)c1ccc(Cl)cc1	inactive	26.4 µM (active)	–	–	–	–	–	–	16.5 µM (active)	1650 nM (active)
O=S(=O)(F)Cc1ccccc1	inactive	inactive	–	inactive	inactive	inactive	–	–	–	–
CC[N+]1(CCOC(=O)C(O)(c2ccccc2)c2ccccc2)CCCCC1	–	inactive	inactive	inactive	inactive	inactive	inactive	inactive	–	–
O=C(O)CCCOc1ccc(Cl)cc1Cl	inactive	inactive	inactive	inactive	inactive	inactive	–	–	–	inactive
C=CCC1=C(C)C(OC(=O)C2C(C=C(C)C)C2(C)C)CC1=O (stereo unspecified)	–	–	inactive	inactive	–	–	inactive	28200 nM (active)	–	–

Structure (SMILES)	Potency [1]	Potency [2]	Potency [3]	Potency [4]	Potency [5]	Potency [6]	Potency [7]	Potency [8]	Potency [9]	Potency [10]
O=C(O)C(Cl)Cl	–	inactive	inactive	inactive	inactive	inactive	inactive	inactive	–	–
c1ccc2c(CN3CCNCC3)cccc2c1	inactive	inactive	inactive	inactive	inactive	inactive	–	–	–	–
CCCCCCCCc1ccc(O)cc1	–	inactive	inactive	inactive	inactive	inactive	inactive	25400 nM (active)	–	–
C[C@H]1CCCC=CC2C[C@H](O)C[C@@H]2[C@H](O)C=CC(=O)O1 (stereo partly specified)	–	0.001 µM (active)	–	–	inactive	–	1 nM (active)	1 nM (active)	0.131 µM (active)	414 nM (active)
C=CCON=C(C[C@H]1O[C@@H]2O[C@]3(C)CC[C@@H]4[C@H](C)CC[C@@H]([C@H]1C)[C@@]24OO3)[C@H]1O[C@@H]2O[C@]3(C)CC[C@H]4[C@H](C)CC[C@@H]([C@@H]1C)[C@@]24OO3	0.344 µM (active)	–	–	inactive	inactive	0.469 µM (active)	–	306 nM (active)	0.414 µM (active)	–
CC(C)[C@]12O[C@@H]1[C@@H]1O[C@]13[C@]1(O[C@H]1C[C@@H]1C4=C(CC[C@@]13C)C(=O)OC4)[C@H]2O	0.001 µM (active)	0.001 µM (active)	–	inactive	inactive	52.6 µM (active)	–	1 nM (active)	–	92.8 nM (active)
COc1cc2cc(c1Cl)N(C)C(=O)C[C@H](OC(=O)C(C)C)[C@]1(C)O[C@H]1[C@H](C)[C@@H]1C[C@@](O)(NC(=O)O1)[C@H](OC)C=CC=C(C)C2	–	–	inactive	inactive	inactive	inactive	inactive	1 nM (active)	65.7 µM (active)	1 nM (active)
CCCCOC(=O)c1ccccc1C(=O)OCc1ccccc1	–	inactive	inactive	inactive	inactive	inactive	inactive	–	–	–
COc1cc([C@@H]2c3cc4c(cc3[C@@H](O)C3COC(=O)C32)OCO4)cc(OC)c1O (stereo partly specified)	–	–	inactive	–	inactive	–	inactive	34.3 nM (active)	–	522 nM (active)
Cc1cc(O)ccc1Cl	–	inactive	inactive	inactive	inactive	inactive	inactive	–	–	–
CCCN1CCO[C@@H]2c3cc(O)ccc3OC[C@@H]21	–	–	inactive	inactive	inactive	inactive	inactive	inactive	inactive	inactive
O=S(=O)(O)C(F)(F)C(F)(F)C(F)(F)C(F)(F)F	–	inactive	inactive	inactive	inactive	inactive	inactive	–	–	–
COc1ccc2c(c1)[C@]13CCCCC1C(C2)N(C)CC3 (stereo partly specified)	–	inactive	inactive	inactive	inactive	inactive	inactive	–	–	–
C[C@]12Cc3cn[nH]c3C[C@@H]1CC[C@@H]1[C@H]2CC[C@@]2(C)[C@H]1CC[C@]2(C)O	–	inactive	inactive	inactive	–	inactive	inactive	–	inactive	inactive
c1cc2ccc3cccc4ccc(c1)c2c34	–	inactive	inactive	inactive	inactive	inactive	inactive	–	–	–
O=[N+]([O-])c1c2ccccc2cc2ccccc12	–	–	inactive	inactive	inactive	–	inactive	–	–	–
COc1ccc(N(C(=O)Oc2c(C)cccc2C)c2ccnc(Nc3ccc(N4CCN(C)CC4)cc3)n2)c(OC)c1	–	–	–	–	inactive	inactive	inactive	9680 nM (active)	–	–
O=C(O)COc1nc(Cl)c(Cl)cc1Cl	–	inactive	inactive	inactive	inactive	inactive	inactive	–	–	2180 nM (active)
CC=C(C)C(=O)N[C@@H](c1ccccc1)[C@@H](O)C(=O)O[C@H]1C[C@@]2(O)[C@@H](OC(=O)c3ccccc3)[C@@H]3[C@]4(OC(C)=O)CO[C@@H]4C[C@H](O)[C@@]3(C)C(=O)[C@H](OC(C)=O)C(=C1C)C2(C)C	–	–	–	inactive	inactive	–	inactive	1 nM (active)	–	32.9 nM (active)
CC1=NN=C(c2ccc(N)cc2)c2cc3c(cc2C1)OCO3	–	inactive	inactive	inactive	inactive	inactive	inactive	–	–	–
O=C(O)CNC(=O)c1c(O)c2ccccc2n(Cc2ccccc2)c1=O	–	inactive	inactive	inactive	inactive	inactive	inactive	–	–	–
